# Source: the supplement of paper PMC12636033
# ± gives the standard deviation of the averaged measurements. In all, about 33,000 sequences were measured (“E-score (rank enrichment, -0.5 to 0.5)”: median about -0.0075, highest 2% from about 0.23 on). For the sample, the highest values were picked, then their nearest neighbours and some sequences at random.
# System: WT Max(13-93) synthetic (M65Nle)
# Test: PBM 8-mer E-score (E-score (rank enrichment, -0.5 to 0.5)); higher = stronger preferential binding
# Procedure: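 Protein binding microarray (universal PBM chip covering all 10-mers in fixed probe flanks) with chemically synthesized human Max(13-93) bHLH-LZ analogs (not full-length Max) bearing noncanonical residues (hArg, Tha, Aib, Nle at 65) and aromatic Cys staples. Read-out per 8-mer (and its reverse complement): E-score (rank-based enrichment, -0.5 to 0.5) and Z-score of median probe intensity.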
row,Sequence,PBM 8-mer E-score
1,AAACATGA,0.187 ± 0.041
2,AGCATTAA,0.173 ± 0.078
3,CATAACAG,0.125 ± 0.021
4,GTCTAGGA,-0.0888 ± 0.0088
5,GCGTGCTA,0.197 ± 0.0073
6,AAACTACC,0.0484 ± 0.067
7,GCAGTGAA,0.0345 ± 0.11
8,GGATGATA,-0.00911 ± 0.064
9,GGACGCGA,-0.0617 ± 0.22
10,CTGATGTA,0.0268 ± 0.064
11,GCTCCTTA,-0.0526 ± 0.048
12,GTAGGTAA,0.232 ± 0.042
13,CATACATA,0.17 ± 0.086
14,ATATGTCA,0.1 ± 0.073
15,AACCATTA,0.318 ± 0.052
16,ATTGGACC,-0.0681 ± 0.039
17,ACATGTGC,0.359 ± 0.0051
18,ATATATTA,0.256 ± 0.08
19,ACAACACC,0.158 ± 0.0054
20,ATCATTTG,0.0683 ± 0.013
21,GAAAACAA,0.206 ± 0.059
22,GTATTAAA,0.188 ± 0.077
23,AACGTGGG,0.215 ± 0.03
24,GGACATCC,-0.188 ± 0.068
25,CAGGTTCC,-0.228 ± 0.077

row,Sequence,PBM 8-mer E-score
1,CATCTTTA,-0.0556 ± 0.15
2,CTATACAG,0.0775 ± 0.017
3,TGAATAAA,0.305 ± 0.013
4,AACAATAC,0.236 ± 0.036
5,GCACACGA,0.121 ± 0.081
6,ACGGGATG,-0.083 ± 0.16
7,ATATTTAC,0.23 ± 0.07
8,GATACCAC,0.0906 ± 0.0058
9,ACCCGAAC,-0.0582 ± 0.096
10,ATCACGTA,0.174 ± 0.1
11,ATGCAACC,0.244 ± 0.066
12,CTAAAACA,-0.07401 ± 0.00047
13,AATAAAAC,0.296 ± 0.056
14,GCTTCCCA,-0.0247 ± 0.11
15,AATTATAA,0.214 ± 0.072
16,ATAAATTA,0.324 ± 0.038
17,ACATTATA,0.158 ± 0.0021
18,TACGATAA,0.194 ± 0.094
19,ATTCAACC,-0.0085 ± 0.021
20,ACATGAGA,0.146 ± 0.056
21,AAACAGTC,-0.0664 ± 0.047
22,GAACCTAA,-0.143 ± 0.099
23,CCGACGCC,-0.139 ± 0.013
24,CGGGAAAC,-0.106 ± 0.079
25,ACACATGT,0.359 ± 0.025

row,Sequence,PBM 8-mer E-score
1,CGGGTCAA,-0.125 ± 0.03
2,ATCCGAAA,-0.03 ± 0.061
3,AAGTGAGT,0.0792 ± 0.0081
4,ATCAACAG,0.106 ± 0.018
5,ACCATGTC,0.0659 ± 0.016
6,ACGGGCTC,-0.297 ± 0.085
7,GTGCTGGA,-0.0429 ± 0.077
8,ACATGCAG,0.126 ± 0.044
9,GCATGCAA,0.257 ± 0.029
10,ACTGTGTG,0.0422 ± 0.088
11,CAATCTCA,8e-05 ± 0.15
12,AGCTAACT,-0.0391 ± 0.11
13,CACTATAA,-0.0318 ± 0.027
14,TATATTCA,0.151 ± 0.15
15,GGATGGAC,0.106 ± 0.062
16,TGCATTAA,0.26 ± 0.051
17,ATTTGTTC,0.241 ± 0.11
18,CACTTCTC,0.0461 ± 0.0024
19,CGGCAGTA,-0.142 ± 0.064
20,TAAGAACA,0.243 ± 0.099
21,ACCTTTTA,0.027 ± 0.18
22,ACCACGTC,0.0378 ± 0.15
23,GCAGGATA,-0.184 ± 0.065
24,ATTTACCG,0.17 ± 0.0023
25,AACGTACG,0.157 ± 0.067

row,Sequence,PBM 8-mer E-score
1,ATGTGCGG,0.0139 ± 0.1
2,ACATGCGG,0.14 ± 0.056
3,ATTTTGTA,0.237 ± 0.051
4,AGATGTTG,-0.133 ± 0.11
5,AGTACACA,0.163 ± 0.09
6,GATGTGCA,0.052 ± 0.059
7,ACAATGTA,0.239 ± 0.034
8,CCATATAA,0.174 ± 0.02
9,CGTGTGCA,0.3 ± 0.047
10,CCCCTGGC,-0.127 ± 0.042
11,CCGATTAG,0.0704 ± 0.0021
12,CCAATCAC,0.158 ± 0.025
13,ATAGCAGG,-0.0492 ± 0.15
14,TATGACAA,0.22 ± 0.013
15,CCCACGGC,-0.024 ± 0.17
16,CACGCGAC,0.271 ± 0.066
17,GCGGTACC,-0.176 ± 0.019
18,AAATCACA,0.163 ± 0.043
19,GAGATACA,0.0679 ± 0.025
20,ATCACGCA,0.0746 ± 0.08
21,TACGCCAA,0.0646 ± 0.021
22,CGACGTGA,0.0688 ± 0.0071
23,ATATAAAT,0.26 ± 0.013
24,ATGTAAAA,0.268 ± 0.011
25,CATTCATC,0.048 ± 0.036

row,Sequence,PBM 8-mer E-score
1,ACAACGTG,0.255 ± 0.089
2,CTTTGTTA,0.195 ± 0.042
3,AGTAGACC,-0.143 ± 0.07
4,AATTAGTA,0.249 ± 0.075
5,ATCCACAT,0.287 ± 0.022
6,AACCCAAG,0.00894 ± 0.087
7,CGCCTTAG,-0.0361 ± 0.042
8,CTATGTGA,0.0181 ± 0.018
9,GCGCTCTA,-0.19 ± 0.062
10,ACATCGCC,0.0533 ± 0.012
11,CAGCCGGG,-0.216 ± 0.054
12,CCGGTCCA,-0.194 ± 0.12
13,AATGCGAA,0.03 ± 0.03
14,GGACCGAC,-0.168 ± 0.097
15,AGATAATG,0.241 ± 0.012
16,GATATCCC,-0.108 ± 0.023
17,CTGTAAAA,0.0812 ± 0.032
18,TAGGCATA,0.0815 ± 0.076
19,GAAACATC,0.0695 ± 0.12
20,CCTAAGGA,0.089 ± 0.0031
21,GATAAACA,0.138 ± 0.13
22,ATTAAATA,0.174 ± 0.085
23,CAAACACC,0.118 ± 0.15
24,ATTGTCTA,0.26 ± 0.005
25,AATACGGT,-0.059 ± 0.026

row,Sequence,PBM 8-mer E-score
1,CATGCAGG,0.0755 ± 0.026
2,GTGGGATA,0.163 ± 0.018
3,AATGCACA,0.128 ± 0.055
4,ATGCGCCA,0.123 ± 0.11
5,AACGCAGC,-0.1 ± 0.048
6,CCTACTAA,-0.0419 ± 0.0019
7,ATAACCAG,0.113 ± 0.031
8,AGGTAAGA,-0.0352 ± 0.073
9,ACACAGAC,0.00286 ± 0.095
10,GCACATCC,-0.00788 ± 0.08
11,AGATTACC,-0.00321 ± 0.065
12,ATAGCGAG,-0.0262 ± 0.05
13,AATAATGA,0.259 ± 0.073
14,ACCCACGT,0.359 ± 0.02
15,ACATAAAG,0.197 ± 0.04
16,CAGAGCGA,-0.0911 ± 0.044
17,AGATGCAA,0.152 ± 0.13
18,TCGCTACA,-0.0172 ± 0.075
19,AATCATCT,-0.0255 ± 0.056
20,CCACGTTA,0.3 ± 0.019
21,AATCACCT,0.115 ± 0.11
22,AAAGATAG,0.0319 ± 0.07
23,GCATATGC,0.245 ± 0.008
24,CTACAAAA,0.0614 ± 0.0036
25,CCACGTGC,0.488 ± 0.0054

row,Sequence,PBM 8-mer E-score
1,CGCTTCCC,-0.0261 ± 0.049
2,AAAGGATG,0.0585 ± 0.087
3,ATAATCAC,0.04 ± 0.043
4,CCTCCCCA,0.258 ± 0.065
5,AAACACAG,0.153 ± 0.053
6,AATTATCA,0.273 ± 0.083
7,CTATGACA,0.0275 ± 0.077
8,CTATAATA,0.125 ± 0.03
9,AACAATGC,0.161 ± 0.14
10,GAGCTGGA,-0.13 ± 0.0049
11,CTGTGTAA,-0.00451 ± 0.0057
12,CCGTGACG,-0.0153 ± 0.0018
13,GATTAAAC,0.0366 ± 0.087
14,AATGACAA,0.296 ± 0.089
15,CCAACCCC,-0.0495 ± 0.05
16,CATACAAC,0.162 ± 0.012
17,AAACATGC,0.248 ± 0.021
18,CCGTGGGC,-0.129 ± 0.18
19,ACCATGTA,0.162 ± 0.065
20,AGGTTTAA,0.0368 ± 0.0029
21,CTATAAGA,0.00621 ± 0.13
22,CGTGTAAC,0.276 ± 0.013
